The values below come from PubChem BioAssay (NCI).

Some test systems named below: HCT-15 colon; HT29 colon; SNB-75 CNS; SNB-19 CNS; U251 CNS; PC-3 prostate; SK-MEL-5 melanoma; UACC-62 melanoma; LOX IMVI melanoma; SK-MEL-28 melanoma; SK-MEL-2 melanoma; EKVX NSCLC; SN12C renal; UO-31 renal; TK-10 renal; ACHN renal; CAKI-1 renal; A498 renal; CCRF-CEM leukemia; MOLT-4 leukemia.
Assay in all cases: NCI-60 one-dose screen, 48 h (100 = growth as untreated, 0 = no growth, -100 = all killed)
What all share (settings): 10 µM unless noted

This is part of a sample that, as a whole, favours compounds with a hit. Of some 83,000 tested, about 20% had one in any assay.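 Single-concentration screen, 48 h exposure, 96-well plates. Endpoint: percent growth. Below 10 = active.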 Values without a mark were called inactive. Active and inactive are the calls of the source.

As to `O=C(Nc1cccc(Cl)c1)Oc1c(Br)c(Br)c(Br)c(Br)c1Br`, the growth in the experiment with HCT-15 colon was 98.2%; in the experiment with HT29 colon, 91.8%; with SNB-75 CNS, 90%; in the experiment with SNB-19 CNS it was 101%; with U251 CNS, 91.9%; with PC-3 prostate it was 59.5%. Also, the growth with SK-MEL-5 melanoma is 75.2%; in the experiment on UACC-62 melanoma, 82.1%; with LOX IMVI melanoma, 88.6%; with SK-MEL-28 melanoma, 93.1%; in the experiment with SK-MEL-2 melanoma it was 79%; with EKVX NSCLC it was 92.1%. Besides, the growth is 92.7% with SN12C renal; 74.9% in the experiment on UO-31 renal; 99.9% in the experiment with TK-10 renal; 104% in the experiment with ACHN renal; 90.5% in the experiment with CAKI-1 renal; 78.3% with A498 renal. Moreover, the growth with CCRF-CEM leukemia was 87.9%; with MOLT-4 leukemia, 99.7%.

Take `CC1(C)CN(Cc2ccccc2)CCN1Cc1ccccc1`: the growth is 104% in the experiment with HCT-15 colon; 96.2% in the experiment with HT29 colon; 121% in the experiment on SNB-75 CNS; 98.1% in the experiment with SNB-19 CNS; 92.3% in the experiment with U251 CNS; 95.4% in the experiment with PC-3 prostate. Also, the growth in the experiment on SK-MEL-5 melanoma is 97.8%; in the experiment on UACC-62 melanoma it was 97.9%; with LOX IMVI melanoma it was 98.6%; in the experiment on SK-MEL-28 melanoma it was 111%; in the experiment with SK-MEL-2 melanoma, 103%; with EKVX NSCLC it was 106%. For the same molecule, the growth with SN12C renal was 96.1%; with UO-31 renal, 93.6%; with TK-10 renal, 96.3%; in the experiment with ACHN renal it was 109%; in the experiment on CAKI-1 renal, 102%; in the experiment with A498 renal, 85.8%. The growth in the experiment with CCRF-CEM leukemia was 90.9%; in the experiment with MOLT-4 leukemia, 100%.

For the molecule `CN1CCN(CCCNc2nccc(-c3c(-c4ccc(F)c(O)c4)nc4sccn34)n2)S1(=O)=O`, the growth was 108% in the experiment with HCT-15 colon; 57.7% in the experiment with HT29 colon; 122% with SNB-75 CNS; 114% in the experiment on SNB-19 CNS; 106% in the experiment with U251 CNS; 86.9% in the experiment with PC-3 prostate. The growth with SK-MEL-5 melanoma is 72.6%; in the experiment on UACC-62 melanoma, 11.5%; in the experiment on LOX IMVI melanoma it was 50.7%; with SK-MEL-28 melanoma, 12.8%; in the experiment with SK-MEL-2 melanoma, -1.07% (active); with EKVX NSCLC, 106%. Also, the growth with SN12C renal was 85.1%; with UO-31 renal it was 110%; in the experiment on TK-10 renal it was 133%; in the experiment on ACHN renal, 82.4%; in the experiment with CAKI-1 renal it was 95.5%; in the experiment with A498 renal, 134%. The growth with CCRF-CEM leukemia was 76%; in the experiment on MOLT-4 leukemia it was 82.5%.

Regarding `CCc1nc(C)cn1C(=O)OCc1nc2nc(Cl)nc(N3CCOCC3)c2[nH]1`, the growth in the experiment with HCT-15 colon was -28.1% (active); in the experiment on HT29 colon, -63.1% (active); in the experiment on SNB-75 CNS, 1.78% (active); in the experiment with SNB-19 CNS it was 55.8%; in the experiment with U251 CNS, -55.3% (active); in the experiment on PC-3 prostate, -63.5% (active). For the same molecule, the growth with SK-MEL-5 melanoma is -35.8% (active); in the experiment on UACC-62 melanoma it was -88.4% (active); with LOX IMVI melanoma it was -80.9% (active); in the experiment on SK-MEL-28 melanoma it was -89.6% (active); with SK-MEL-2 melanoma, -90.9% (active); with EKVX NSCLC, 48.2%. Besides, the growth with SN12C renal was -21.3% (active); in the experiment on UO-31 renal, -100% (active); in the experiment with TK-10 renal, -91.5% (active); with ACHN renal, -100% (active); in the experiment with CAKI-1 renal, -80% (active); in the experiment with A498 renal, 22.1%. Moreover, the growth in the experiment on CCRF-CEM leukemia was -5.27% (active); with MOLT-4 leukemia it was 6.91% (active).

In the case of `COc1cccc(CCC(=O)c2cc3c(N)c(C(=O)Nc4cccc(Cl)c4C)sc3nc2C)c1`, the growth in the experiment with HCT-15 colon is 13.8%; in the experiment with HT29 colon, 10.8%; in the experiment with SNB-75 CNS it was -14.5% (active); in the experiment on SNB-19 CNS, 24.1%; with U251 CNS it was 16.7%; with PC-3 prostate, 18.8%. Besides, the growth in the experiment with SK-MEL-5 melanoma is 3.62% (active); with UACC-62 melanoma it was 27%; in the experiment on LOX IMVI melanoma, 33.1%; in the experiment on SK-MEL-28 melanoma it was 44.5%; with SK-MEL-2 melanoma, 36.5%; with EKVX NSCLC, 36.2%. For the same molecule, the growth is 36% with SN12C renal; 30.7% in the experiment on UO-31 renal; 52.9% with TK-10 renal; 32.2% in the experiment on ACHN renal; 20.5% in the experiment with CAKI-1 renal; -6.77% (active) in the experiment with A498 renal. In addition, the growth was 8.7% (active) with CCRF-CEM leukemia and 16% in the experiment on MOLT-4 leukemia.

In the case of `NC(=O)c1ncn(C2OC(CO)C(O)C2O)n1` (stereo not given), the growth in the experiment on HCT-15 colon is 89.3%; in the experiment with HT29 colon, 73.3%; in the experiment on SNB-75 CNS, 80.6%; in the experiment on SNB-19 CNS it was 104%; in the experiment with U251 CNS it was 99.7%; with PC-3 prostate, 85.2%. The growth was 99.1% with SK-MEL-5 melanoma; 104% in the experiment with UACC-62 melanoma; 90.3% in the experiment with LOX IMVI melanoma; 106% in the experiment with SK-MEL-28 melanoma; 40.7% in the experiment with SK-MEL-2 melanoma; 90.2% in the experiment with EKVX NSCLC. In addition, the growth is 82.4% with SN12C renal; 83.7% in the experiment with UO-31 renal; 109% in the experiment on TK-10 renal; 90.5% with ACHN renal; 99.2% in the experiment with CAKI-1 renal; 89.1% with A498 renal. Also, the growth in the experiment with CCRF-CEM leukemia is 67.1%; in the experiment with MOLT-4 leukemia, 52.7%.

On to `c1ccc(Cn2nc3c(c2-c2ccccc2)-c2oncc2CC3)cc1`, for which the growth in the experiment with HCT-15 colon is 99.3%; in the experiment with HT29 colon, 96.3%; in the experiment on SNB-75 CNS, 84.6%; with SNB-19 CNS, 102%; with U251 CNS, 87.9%; with PC-3 prostate it was 68.5%. Moreover, the growth in the experiment with SK-MEL-5 melanoma is 84.8%; in the experiment with UACC-62 melanoma, 76.2%; in the experiment on LOX IMVI melanoma, 90.2%; in the experiment on SK-MEL-28 melanoma it was 94.4%; in the experiment on SK-MEL-2 melanoma it was 102%; with EKVX NSCLC it was 90.1%. The growth is 95.3% in the experiment on SN12C renal; 82.7% in the experiment with UO-31 renal; 107% in the experiment with TK-10 renal; 97.6% in the experiment on ACHN renal; 77.9% in the experiment on CAKI-1 renal; 89.4% in the experiment with A498 renal. The growth with CCRF-CEM leukemia was 80.4%; with MOLT-4 leukemia, 79.8%.

Consider `Cc1cccc(Oc2ccc(Nc3ncnc4ccc(NC(=O)CN(C)C)cc34)cc2Cl)c1`, for which the growth in the experiment on HCT-15 colon is -40.9% (active); with HT29 colon it was 3.23% (active); with SNB-75 CNS, 66.4%; in the experiment with SNB-19 CNS, 59.9%; in the experiment on U251 CNS it was 28.1%; with PC-3 prostate, 40.7%. Also, the growth in the experiment on SK-MEL-5 melanoma was 39.9%; with UACC-62 melanoma it was 102%; in the experiment on LOX IMVI melanoma it was -78.1% (active); with SK-MEL-28 melanoma it was 48.1%; with SK-MEL-2 melanoma it was 84.2%; with EKVX NSCLC, 31.6%. Further, the growth in the experiment with SN12C renal was 36.7%; in the experiment on UO-31 renal, 23.3%; in the experiment with TK-10 renal, 36%; in the experiment on ACHN renal, 16.8%; in the experiment with CAKI-1 renal it was 40.8%; with A498 renal, 58.7%. Besides, the growth with CCRF-CEM leukemia is 47.7%; with MOLT-4 leukemia, 25.9%.
